Bioassay records: PubChem BioAssay, several laboratories
CYP2C19 inhib = inhibitors of human CYP2C19 | P33261 | CYP2C19 Supersomes, luciferin-H EGE luminescence, 30 min | inhibition, % at 5 µM | hit rate 21% among 96,000 | AID 778;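 active means CYP2C19 inhibition above a set limit at 5 µM in the primary screen, cut at about 50% in these data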
Target sequence (P33261 whole entry, looked up): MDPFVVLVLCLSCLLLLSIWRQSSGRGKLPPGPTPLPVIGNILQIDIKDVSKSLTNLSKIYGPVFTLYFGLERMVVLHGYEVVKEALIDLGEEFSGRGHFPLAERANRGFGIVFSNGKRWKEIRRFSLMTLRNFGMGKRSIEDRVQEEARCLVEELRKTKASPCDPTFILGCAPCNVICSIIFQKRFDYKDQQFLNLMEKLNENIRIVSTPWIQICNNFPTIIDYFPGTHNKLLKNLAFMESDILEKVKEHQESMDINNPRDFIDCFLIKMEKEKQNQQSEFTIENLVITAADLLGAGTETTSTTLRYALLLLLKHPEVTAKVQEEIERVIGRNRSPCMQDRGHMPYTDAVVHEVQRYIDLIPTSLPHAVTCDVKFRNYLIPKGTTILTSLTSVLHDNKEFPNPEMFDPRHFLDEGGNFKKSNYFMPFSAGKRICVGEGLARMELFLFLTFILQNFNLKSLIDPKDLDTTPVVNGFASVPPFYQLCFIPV
CYP2C9 activ = CYP2C9 (human) activation. P11712. recombinant CYP2C9, luciferin-H conversion, luminescence; hits give high values; factor 1 = untreated enzyme, 0 = blocked. activation factor at 5 µM. hit rate 1.4% among 96,000. AID 1024;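 active means activation factor of 2 or more for CYP2C9 at a 5 µM dose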
CYP2C9 inh = blocks human cytochrome P450 2C9; P11712; AID 777; CYP2C9 Supersomes, luciferin-H conversion, luminescence; hit rate 20% among 96,000; inhibition, % at 5 µM;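 active means blocking of liver enzyme CYP2C9 beyond about 50% at 5 µM, limit read from the data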
Measles CPE = protection of cells from measles virus. protection (pct of control), % at 4 µM. hit rate 1.5% among 140,000. Measles virus-infected cells, CPE protection, absorbance; in the data active means protection mostly above about 24%, no sharp cut-off; inactive means mostly below about 26%
CYP2C19 act = increases human CYP2C19 enzyme activity. recombinant CYP2C19, luciferin-H EGE luminescence; hits give high values; 0 = fully inhibited enzyme, 1 = untreated enzyme. activation factor at 5 µM. 96,000 tested, under 10 active. AID 1025;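 active means activation factor of at least 2 at 5 µM in the primary screen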
Of the large screens only hits and unclear results are named; the others gave an inactive call. This is a sample that favours compounds with a hit; in the whole collection about 22% have one here.

O=C(C1CCCCC1)N1CCC(n2nnc3ccccc32)CC1	none (no result: CYP2C19 inhib, CYP2C9 activ, CYP2C9 inh, CYP2C19 act)
COc1cccc(-n2ccnc2SCC(=O)Nc2cc(OC)ccc2OC)c1	CYP2C19 inhib 89
Cc1ccccc1NC(=O)c1ccc(S(=O)(=O)C(F)F)cc1	none (no result: CYP2C19 inhib, CYP2C9 activ, CYP2C9 inh, CYP2C19 act)
Cc1c(C(=O)Nc2cccc(Cl)c2)oc2ccc(S(=O)(=O)N3CCC4(CC3)OCCO4)cc12	none
CC(C)CNC(=O)[C@H](Cc1ccccc1)NC(=O)c1ccco1	none
Cc1nn(CC(=O)NCCCN2CCOCC2)c(C)c1[N+](=O)[O-]	none
N#Cc1ccc(Sc2nc3ccccc3[nH]2)cc1C#N	CYP2C19 inhib 76.2
CC(=O)Nc1ccc(S(=O)(=O)Nc2nc3c(s2)CCCC3)cc1	CYP2C19 inhib 90.7
O=C(CN(c1ccccc1)S(=O)(=O)c1ccccc1)N1CCN(Cc2ccc3c(c2)OCO3)CC1	CYP2C19 inhib 69, CYP2C9 inh 89
C=CCOc1ccc2c(c1)c(S(=O)(=O)c1ccc(C)cc1)cn2COC	CYP2C19 inhib 89
Cc1onc(-c2ccccc2Cl)c1C(=O)Nc1ccccc1C(=O)NC(C)C	CYP2C9 inh 78.6
COc1ccc2[nH]c(=O)c(CN(C(=O)c3ccncc3)C(C)(C)C)cc2c1	none
O=C(CSc1ccccc1)Nc1cccnc1	none
O=C(NCCCc1ccccc1)c1cnc2n(c1=O)CCS2	CYP2C19 inhib 83
Cc1cccc(C(=O)N2CCC(=O)N(C(COCc3cccc(Cl)c3)Cc3ccccc3)CC2)c1 (stereo not drawn)	none (no result: CYP2C19 inhib, CYP2C9 activ, CYP2C9 inh, CYP2C19 act)
O=C(NCC1CCCO1)c1cccc(F)c1 (stereo not drawn)	none (no result: CYP2C19 inhib, CYP2C9 activ, CYP2C9 inh, CYP2C19 act)
CC(C)NC(=O)C1(O)c2ccccc2NC(=O)N1c1ccc(Cl)c(Cl)c1 (stereo not drawn)	none
COC(=O)c1ccc(N/C(C)=C/C(=O)c2ccc(C)o2)cc1	none
CCc1ccc(NC(=O)CSc2nnc(CC)c(CC)n2)cc1	CYP2C19 inhib 64
COc1cccc(Nc2nc3ccccc3nc2NS(=O)(=O)c2cccs2)c1	none
O=C(c1ccc(Cl)c(Cl)c1)N(Cc1ccco1)c1ccc(O)cc1	CYP2C19 inhib 99, CYP2C9 inh 98
Cc1cc2c(cc1C)N(CC(=O)N1CCCC1)C(=O)CC(c1ccccc1)=N2	CYP2C9 inh 68
Nc1c(C(=O)NCc2ccco2)nnn1Cc1ccccc1	none
O=C(CN1CCN(Cc2ccccc2)CC1)NC(=O)NC1CCCCC1	none
CCN(C#N)c1nc(N(C)C)nc(N(C)C)n1	none
Cc1sc(N/N=C/C=C/c2ccccc2)nc1-c1ccccc1	none
Cc1nn(CC(=O)NCc2ccccc2Cl)c(C)c1[N+](=O)[O-]	none
c1cnc(Oc2ccc3oc4ccccc4c3c2)nc1	CYP2C19 inhib 63
O=C(c1ccccc1)N(Cc1ccccc1)c1ccccn1	CYP2C19 inhib 57
Cc1sc2nc(C)n(/N=C/c3ccccc3O)c(=O)c2c1C	CYP2C19 inhib 86
COc1ccccc1NC(=O)CCC(=O)Nc1nnc(C(F)(F)F)s1	CYP2C9 inh 72
CCC(=O)N1c2ccccc2C(N(C(C)=O)c2ccccc2)CC1C (stereo not drawn)	none (no result: CYP2C19 inhib, CYP2C9 activ, CYP2C9 inh, CYP2C19 act)
COc1ccc2ccc(Oc3ncccn3)cc2c1	none
O=C1CSC(c2ccc3c(c2)OCO3)N1c1ccc(Oc2ccccc2)cc1 (stereo not drawn)	CYP2C9 inh 60
O=C(CSCc1cccc(F)c1)N1CCN(c2ccccc2)CC1	CYP2C19 inhib 52, CYP2C9 inh 58
Cc1ccccc1NC(=O)c1ccc(-c2ccc(Cl)cc2Cl)o1	none
CCOc1cc(C)nc(NCCc2ccc(OC)c(OC)c2)n1	CYP2C19 inhib 66
COc1cc(S(=O)(=O)NC2CCCC2)ccc1Cl	CYP2C19 inhib 94, CYP2C9 activ 3
CCc1ccc(NC(=O)CNS(=O)(=O)c2c(C)noc2C)cc1	CYP2C9 inh 50.7
O=C(NCCN1CCCC1)C1(S(=O)(=O)c2ccc(Cl)cc2)CC1	none
O=C(Cc1ccccc1)NC1CCN(S(=O)(=O)c2cccc(F)c2)CC1	CYP2C19 inhib 72.6
CCSc1sccc1C1C(C#N)=C(N)N(c2cccnc2)C2=C1C(=O)CC(C)(C)C2 (stereo not drawn)	CYP2C19 inhib 74, CYP2C9 inh 60
Cc1ccc(-n2c(SCC(=O)Nc3cc(C)on3)nc3c([nH]c4ccccc43)c2=O)cc1	none
O=C(Cc1coc(-c2ccc(F)cc2)n1)N1CCOCC1	CYP2C19 inhib 50, CYP2C9 inh 52
